# Bioassay records (PubChem BioAssay)
# HepG2 tox: kills HepG2 cells in TGF-b inhibitor counter-screen; HepG2 CAGA-GFP viability, ATP luminescence, 18 h; Potency, µM (top dose mostly 46.1 µM), for inactives: at the top dose activity change, negative = cytotoxicity, usual class: cytotoxic; 410,000 tested, 0.76% active; AID 588856; note: potency is the fitted concentration of half-maximal effect
#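 CellTiter-Glo luminescence gave cytotoxicity after 18 hours at 37 degrees C. The cells were HepG2 CAGA-GFP in 1% FBS DMEM, stimulated with 500 pg/mL TGF-beta after compound addition. %Activity was normalised to no-cell wells (complete cell-killing) and DMSO (no toxicity), and curves were fitted and classified.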
# TGFb SMAD3 inh: inhibitors of TGF-b signaling | Potency, µM (top dose mostly 46.1 µM), inactives show at the highest dose activity, negative = inhibition, most hits filed as inhibitors | HepG2 CAGA-GFP TGF-b/SMAD3 reporter, GFP fluorescence, 18 h; TGF-beta stimulated, 500 pg/mL final | 410,000 tested, 1.2% active | AID 588855; note: potency is the fitted concentration of half-maximal effect; % is set by controls: 0 for no effect and ±100 for the full control effect; nearly all actives have a fitted effect of over 65% in size
#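 Cell-based qHTS in HEPG2 carrying a CAGA-GFP Smad reporter; compounds added before 500 pg/mL final TGF-beta, 18 h incubation at 37 degrees C, GFP fluorescence quantified per cell by imaging cytometry.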
# Giardia kill: Giardia lamblia killing; Giardia lamblia trophozoite viability; activity change, % at 7.66 µM, hits read low; 340,000 tested, 0.15% active; AID 540267; in the data active = activity change below about -80%; inconclusive = between about -30% and that limit;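 note: parasites exposed to compound for two days anaerobically before the ATP read; % is set by controls: 0 for no effect and ±100 for the full control effect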
#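 Luminescence from cellular ATP indicates surviving trophozoites (100 cells/well) following 48 hrs anaerobic compound treatment at 37 deg C; signal develops 15-30 min at room temperature.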
# HT1080 IDH1KD tx: HT-1080 IDH1 knockdown cell toxicity (counter line); HT-1080 IDH1 knockdown viability, ATP luminescence, 48 h; 360,000 tested, 2% active; Potency, µM (titrated, usually from 46.1 µM), for the others: at the highest dose activity, negative = toxicity, hits mostly cytotoxic;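 note: potency is the fitted concentration of half-maximal effect; 0% = DMSO wells and -100% = cell-free medium wells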
#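 Knockdown cells (IDH1KD HT-1080) received compounds 2 h after plating at 750 cells/well and were kept 48 h at 37 °C in 5% FBS RPMI. A CellTiter-Glo luminescence read gave % activity for curve fitting.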
# IL-1B inflam inh: blocks inflammasome-driven IL-1 beta release. THP-1 LPS/ATP IL-1B secretion, AlphaLISA, 16 h; hits give low values. activity change, % at 57.5 µM. 360,000 tested, 4.7% active. AID 743279; in the data active = activity change below about -50%; inconclusive = mostly about -30% to -49%; note: % is set by controls: 0 for no effect and ±100 for the full control effect
#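 THP-1 cells pretreated 1 hr with compounds (up to 57.5 uM final), then stimulated with LPS (250 ng/mL final) plus ATP (1.25 mM final); secreted IL-1B measured by AlphaLISA after 16 hr, decreased signal indicating inhibition.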
# HT1080-NT tox: kills 2HG-producing HT-1080-NT fibrosarcoma cells; HT-1080-NT fibrosarcoma viability, CellTiter-Glo ATP luminescence, 48 h; AID 686970; 360,000 tested, 1.6% active; Potency, µM (series often up to 46.1 µM), without a hit: at the highest dose activity, negative = less viability, actives largely listed as cytotoxic;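 note: NT is the 2HG producing partner of a matched IDH1 knockdown line; potency is the fitted concentration of half-maximal effect; 0% = DMSO-treated cells and -100% = media-only wells without cells; nearly all actives have a fitted effect of over 55% in size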
#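 750 cells/well, RPMI + 5% FBS; 2 h settle, compound pin-transfer, 48 h at 37 degrees C. CellTiter-Glo 10 min RT, luminescence. Normalized to DMSO and media-only wells.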
# The depositor's hits bear a star; ? = inconclusive; nt = no result given. Only some compounds are listed: those with a hit (about 6.5% of all), similar ones and a draw of the others. Unless noted, calls come from the whole dose curve; as a rule, active = well fitted curve in the direction sought with a large enough effect; inconclusive = small, poorly fitted or top-dose-only effect, or another doubt; inactive = no such curve, though single readings can be large; an effect the other way counts as inactive or inconclusive.
SMILES,HepG2 tox,TGFb SMAD3 inh,Giardia kill,HT1080 IDH1KD tx,IL-1B inflam inh,HT1080-NT tox
Cc1cc(C)c2nc(N(CCCN(C)C)C(=O)c3ccc(S(=O)(=O)N4CC(C)OC(C)C4)cc3)sc2c1 (stereo not drawn),-3%,11%,-2,-29%,-96*,-15%
Cc1ccc(C)c(N2CCN(C(=S)Nc3ccc4nc(N5CCN(C)CC5)cc(C)c4c3)CC2)c1,10µM*,?,?,?,22,?
COc1ccc(C(C)NC(=O)C2CCN(CCOc3ccc(Cl)cc3Cl)CC2)cc1OC (stereo not drawn),-90%,?,nt,?,-24,23µM*
O=S(=O)(NC1c2cccc3cccc(c23)C1N1CCNCC1)c1ccc(Cl)cc1 (stereo not drawn),-63%,?,-5,21µM*,-60*,18µM*
COc1ccc2nc(NC(=O)C3CCN(S(=O)(=O)c4cccs4)CC3)sc2c1,-25%,?,25,-28%,-75*,?
CN1CCN(Cn2cc(/C=C/C(=O)c3ccccc3)c3ccccc32)CC1,-59%,13µM*,-3,0%,-66*,5%
Cc1n[nH]c(=O)c2c(NC(=O)COC(=O)c3cc(F)cc(F)c3)oc(C)c12,-11%,-20%,-14,-3%,-5,-2%
COc1ccc(C(=O)NNC(=O)c2ccc(C(C)(C)C)cc2)cc1,-6%,1%,20,13%,-2,-13%
COc1ccc(CC(N)c2csc(NC(=O)Nc3cc(OC)ccc3OC)n2)cc1 (stereo not drawn),-63%,?,nt,?,0,?
CC(C)CNC(=S)N(CCO)Cc1cc2cc3c(cc2[nH]c1=O)OCO3,-47%,?,19,10%,?,3%
Cc1c2cnn(CC(=O)NCCCN3CC(C)CC(C)C3)c(=O)c2c(C)n1Cc1ccccc1Cl (stereo not drawn),-16%,-19%,34,?,-58*,?
Cc1ccc(C)c(OCCC(=O)NNC(=O)c2ccccc2)c1,-5%,1%,-24,6%,-5,12%
Cc1ccc(N=N/C(=C\O)C(=O)c2ccncc2)cc1,-40%,10%,-16,16µM*,-7,26µM*
CCc1ccc2[nH]c(=O)c(CN(CCCN3CCOCC3)C(=O)Nc3cccc(Cl)c3)cc2c1,-77%,?,-18,?,-62*,?
Cc1cc(C)cc(NC(=O)C2CCN(S(=O)(=O)c3cccc4nonc34)CC2)c1,2%,-1%,nt,nt,nt,nt
CCOc1ncccc1C(=O)Nc1ccc(F)c(F)c1,-4%,-6%,-5,-2%,-4,-3%
NS(=O)(=O)c1ccc(Nc2nc(-c3ccc(F)cc3)cs2)cc1,14%,?,-17,15µM*,-88*,?
COc1ccc(C)cc1S(=O)(=O)N(C)CC(=O)NCc1ccco1,-1%,4%,-3,0%,-10,-1%
CC(CC12CC3CC(CC(C3)C1)C2)NCc1ccccc1O (stereo not drawn),16µM*,18µM*,5,-13%,-85*,-16%
COc1ccc(CSc2nnc(NC(C)=O)s2)cc1[N+](=O)[O-],-23%,1%,11,23%,7,30%
O=C(COC(=O)/C=C/c1cccc(C(F)(F)F)c1)Nc1cccc(S(=O)(=O)NC2=NCCC2)c1,-3%,-1%,nt,7%,-15,0%
Cc1ccc(C(=O)NC(=S)Nc2ccc(CN3CCCCC3)cc2)c(C)c1,-23%,2%,-2,?,-53*,?
COc1ccccc1Oc1ccc(NC(=O)c2ccccc2)cc1,-7%,-1%,?,4%,-8,8%
CCOC(=O)Cc1csc(NC(=O)C(C)(C)CC)n1,3%,19%,20,7%,15,7%
